# IMPase inh: cell-permeable inhibitors of inositol monophosphatase (IMPase). P97697. CHO-M1 cells, IP1 accumulation, HTRF TR-FRET ratio. inhibition (IP1 accumulation), % at 46.1 µM. 120,000 tested, under 10 active. AID 901; active means well fitted curve in the direction sought with a large enough effect in the signal ratio, not every such curve was filed as active; inconclusive means small, poorly fitted or top-dose-only effect, or a change in a side signal; inactive means no such curve, though single readings can be large or run the other way; the % refers to the signal ratio;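 further: cells stimulated with carbachol in lithium chloride buffer; plate controls were DMSO basal wells for no effect and reference inhibitor wells for full effect; higher means more IMPase inhibition seen as more IP1 and lower FRET ratio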
# Target sequence (P97697 whole entry, looked up): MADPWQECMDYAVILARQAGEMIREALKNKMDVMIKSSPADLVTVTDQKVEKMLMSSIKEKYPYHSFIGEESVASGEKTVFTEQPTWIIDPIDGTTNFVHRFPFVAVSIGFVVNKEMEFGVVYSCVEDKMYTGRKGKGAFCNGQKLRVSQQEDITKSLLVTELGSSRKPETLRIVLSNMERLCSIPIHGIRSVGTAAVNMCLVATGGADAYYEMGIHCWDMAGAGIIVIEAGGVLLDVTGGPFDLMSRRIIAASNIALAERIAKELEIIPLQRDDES
#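 CHO-M1 cells (CHO stably expressing M1 receptor), compound up to 46 uM final, stimulated with carbachol (50 uM as added) in buffer with 50mM LiCl, pH 7.4, 30 min at 37C. Cytosolic IP1 read by TR-FRET; AC50 from Hill fits.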
# ALDH1A1 block: inhibitors of human aldehyde dehydrogenase 1A1; P00352; AID 1030; Purified ALDH1A1, NADH fluorescence, propionaldehyde substrate; Potency, µM (top dose mostly 75.3 µM), for inactives: at the highest dose activity, negative = inhibition, most hits filed as inhibitors; hit rate 7.3% among 220,000;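 further: potency means the concentration at half of the fitted maximal effect; plate controls were no enzyme wells and a reference inhibitor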
# Target sequence (P00352 whole entry, looked up): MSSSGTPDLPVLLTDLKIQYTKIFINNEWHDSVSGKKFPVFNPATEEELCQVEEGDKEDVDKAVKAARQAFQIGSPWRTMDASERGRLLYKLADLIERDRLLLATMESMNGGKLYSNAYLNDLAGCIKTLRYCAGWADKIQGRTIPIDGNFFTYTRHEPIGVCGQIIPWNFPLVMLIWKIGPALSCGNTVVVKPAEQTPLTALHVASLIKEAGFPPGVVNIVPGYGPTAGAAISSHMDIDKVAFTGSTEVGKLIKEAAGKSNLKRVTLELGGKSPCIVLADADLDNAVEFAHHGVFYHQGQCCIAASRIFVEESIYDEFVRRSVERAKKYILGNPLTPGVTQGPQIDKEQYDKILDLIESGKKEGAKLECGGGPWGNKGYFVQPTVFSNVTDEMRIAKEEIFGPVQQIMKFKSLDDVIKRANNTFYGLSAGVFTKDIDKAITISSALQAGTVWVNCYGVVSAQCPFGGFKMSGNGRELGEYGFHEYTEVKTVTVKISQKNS
# HPGD inh: HPGD (human) dehydrogenase inhibition; P15428; purified HPGD, NADH fluorescence kinetic, PGE2 substrate; Potency, µM, without a hit: at the top dose activity change, negative = inhibition, most hits filed as inhibitors; hit rate 4.3% among 150,000; AID 894; further: potency means the concentration at half of the fitted maximal effect
#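 NADH formation kinetics: reaction with 30 uM PGE2 and 1 mM NAD+ (final), 20 nM enzyme, Tris-HCl pH 8 with Tween 20, after 15 min compound preincubation at room temperature. Fluorescence change, last versus first of five reads.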
# NPSR antagonist: blocks cAMP signaling of the human neuropeptide S receptor; Q6W5P4; CHO-NPSR cells, cAMP TR-FRET, antagonist mode; Potency, µM (titrated, usually from 38.3 µM), for the others: at the top dose activity change, negative = inhibition, hits mostly inhibitors; hit rate 1% among 220,000; AID 1461; active means well fitted curve in the direction sought with a large enough effect; inconclusive means small, poorly fitted or top-dose-only effect, or another doubt; inactive means no such curve, though single readings can be large; an effect the other way counts as inactive or inconclusive; further: potency means the concentration at half of the fitted maximal effect; nearly all actives have a fitted effect of over 50% in size
# PNC inhibitor: inhibitors of perinucleolar compartment assembly. PC3M PTB-GFP, PNC prevalence imaging, 16 h; active compounds read low. activity change (PNC), negative = inhibition, % at 10 µM. hit rate 3.1% among 140,000. AID 2417;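 active means readout at or below -70, meaning at least 70% loss of cells showing the perinucleolar compartment, a nuclear body marking cancer cells; inconclusive means readout between -30 and a set limit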;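 further: plate controls were DMSO wells for no effect and camptothecin positive control wells for full effect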
#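 Read-out is percentage of cells bearing a perinucleolar compartment, from automated 20x imaging of fixed, Hoechst-stained PC3M PTB-GFP cells. Cells were seeded 4 h, then exposed 16 h to compound (23 nl of library stock) in duplicate plates.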
# IMPase Li inh: membrane-permeable IMPase blocker, potentiated with lithium; hit rate 0.35% among 210,000; CHO-M1 cells, IP1 TR-FRET (IP-One), carbachol + lithium; AID 1457; Potency, µM (highest dose often 59.4 µM), inactives show at the highest dose activity, negative = IMPase inhibition, actives largely listed as inhibitors; active means well fitted curve in the direction sought with a large enough effect; inconclusive means small, poorly fitted or top-dose-only effect, or another doubt; inactive means no such curve, though single readings can be large; an effect the other way counts as inactive or inconclusive;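 further: IP1 builds up when IMPase is blocked and the TR-FRET signal falls; potency means the concentration at half of the fitted maximal effect; plate controls were basal vehicle for no effect and high inhibitor control for full effect; nearly all actives have a fitted effect of over 50% in size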
#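 Test compounds were applied to CHO-M1 cells previously cultured for 16–30 h at 2000 per well. A small lithium amount accompanied them; after 30 min at 37C, IP1 was quantified by TR-FRET.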
# * marks the source's active call; other numbers are inactive results; ? = inconclusive; . = no result given; ! = not active in a repeat; [ ] = remark or other dose. A selection: hits, their analogues and other compounds. The true share with any hit is near 11%. Unless noted, the call rests on the fitted dose curve; in most records, active means well fitted inhibition curve with a large enough effect (not every such curve was filed as active); inconclusive means small, poorly fitted or top-dose-only effect, or another doubt; inactive means no such curve, though single readings can be large or run the other way. Unless noted, on the % scale 0 is the no-effect control and ±100 the full control effect.
SMILES,IMPase inh,ALDH1A1 block,HPGD inh,NPSR antagonist,PNC inhibitor,IMPase Li inh
O=C(NC1CCCCC1)C(c1ccc2ncccc2c1)N(Cc1ccc2c(c1)OCO2)C(=O)c1cccs1 (configuration not stated),6.3,5.01µM*,-14.1%,?,2.6,4.8%[38.3 µM]
Cc1ccc(Nc2ncnc3c2cnn3C)cc1,.,7.1%,.,9.3%,.,4.5%
COC(=O)c1ccccc1OCC(=O)NC1CCCCC1,12.7,?,-3.9%,7.7%[46.1 µM],-15.0,18.3%[38.3 µM]
COc1ccc(C(Nc2ccccn2)c2c(NC(=O)c3ccco3)sc(C)c2C)cc1 (configuration not stated),-3.4,-9.3%,-24.8%,-37.2%,-21.0,3.7%
COc1ccccc1NCC(=O)N/N=C/C=C/c1ccccc1,6.6,14.1µM*,-16.3%,-18.3%,42.2,8.1%
O=C(N/N=C/c1ccc(N2CCOCC2)s1)c1ccc(NS(=O)(=O)c2cccs2)cc1,.,15.8µM*,.,33.3%,.,.
O=C(Nc1ccc(N2CCOCC2)c(Cl)c1)c1ccc(Br)o1,10.0,25.1µM*,25.1µM*,-19.5%[46.1 µM],-6.5,32.9%[38.3 µM]
COc1ccc(S(=O)(=O)N(C)c2ccc(C(=O)N3CCC(C(N)=O)CC3)cc2)cc1OC,.,-15.4%,.,9.8%,.,-0.9%
COc1ccc(/C=N/NC(=O)c2ccc(NC(=O)c3cccc([N+](=O)[O-])c3)cc2)c(OC)c1,.,?,.,5.6%,.,6.0%
Cc1cccc(NC(=O)COc2ccc(/C=N\n3cnnc3)cc2)c1,.,-11.6%,-4.1%,-2.4%,37.2,12.6%
O=c1cc(C(F)(F)F)c2sc(N3CCCCC3)nc2[nH]1,3.0,?,?,14.8%[46.1 µM],-1.8,13.1%[38.3 µM]
CCOC(=O)c1c(C)oc2c1c(C(c1cccnc1)N1CCN(C)CC1)c(O)c1ccccc12 (configuration not stated),5.3,12.6µM*,-28.2%,?,-12.7,6.0%[38.3 µM]
COc1cccc(C(=O)N/N=C(\CC(C)C)c2ccccc2)c1,.,2.0%,-6.0%,-11.0%,?,4.3%
O=C(Cc1ccccc1)N1CCN(c2ncccn2)CC1,.,-1.7%,.,21.8%,.,-3.9%
Cc1cc2c(cc(C(=O)NCc3cccnc3)n2Cc2ccc(Cl)cc2)o1,5.6,6.31µM*,17.8µM*,?,-2.3,15.0%[38.3 µM]
COCCN(C(=O)Cc1cccs1)C(C(=O)NCc1ccc(OC)cc1)c1ccc(C)cc1 (configuration not stated),-3.3[1.84 µM],2µM*,-27.4%,-17.3%[46.1 µM],7.6,43.0%[38.3 µM]
Cc1sc2nc3n(c(=O)c2c1C)NC(=O)CC3,-1.7,5.8%,-13.2%,4.0%[46.1 µM],-100.0*,1.2%
Cc1ccc(/C=C/C(=O)N2CCN(Cc3ccccc3)CC2)o1,.,8.91µM*,-25.9%,-6.0%,20.6,1.6%
Cc1cccc(C)c1-n1c(C)cc(/C=N/NC(=O)c2ccncc2)c1C,5.7,28.2µM*,-10.1%,-4.3%[46.1 µM],?,9.9%[38.3 µM]
CCC(C)c1ccc(NC(=O)c2cnn3c(C(F)F)cc(C)nc23)cc1 (configuration not stated),.,-1.1%,.,-25.2%,.,12.5%
CCCCn1c(O)c(N=NC(=O)c2ccncc2)c2cc(Br)ccc21,.,7.94µM*,-1.8%,-36.0%,?,19.8%
C=CCn1c(COc2ccc(F)cc2)nnc1SCC(=O)c1c[nH]c2c(CC)cccc12,4.5,15.2%,-8.9%,1.7%,-25.7,-3.9%
O=C(CN1C(=O)/C(=C2\SC(=S)N(C3CCS(=O)(=O)C3)C2=O)c2ccccc21)Nc1ccccc1 (configuration not stated),-3.1,7.08µM*,-8.6%,35.2%,-2.2,12.6%
CC(=O)Nc1ccc(Nc2c(CCC(C)C)c(C)c(C#N)c3nc4ccccc4n23)cc1,1.9,.,.,.,.,.
CCCCN(C)C(=O)c1sc2ncn(CC)c(=O)c2c1C,-12.6,0.0%,15.8µM*,-3.7%[46.1 µM],7.5,-11.1%[38.3 µM]
SMILES,IMPase inh,ALDH1A1 block,HPGD inh,NPSR antagonist,PNC inhibitor,IMPase Li inh
CC(C)c1ccc(/C=C/C(=O)NC2CCCCC2)cc1,.,-12.0%,-19.7%,-36.7%,36.4,11.3%
Cc1ccc(Cn2ccc(NC(=O)c3cc(-c4ccc5c(c4)OCO5)on3)n2)cc1,1.0,-3.0%,?,21.5%[46.1 µM],-3.4,11.2µM*
COC(=O)c1cc2c(cc1Cl)N1CCCCCC1=NS2(=O)=O,.,.,.,3.5%,.,.
CCN(C)c1ccc(/C=N\n2nnnc2N)cc1,4.5,?,-17.4%,-8.1%[46.1 µM],0.1,30.8%[38.3 µM]
CSc1oc(-c2ccccc2)nc1S(=O)(=O)c1ccc(F)cc1,-0.1,-5.2%,-12.4%,-15.0%[46.1 µM],47.6,2.9%[38.3 µM]
CCCCC(c1nnnn1CCOC)N1CCN(C(=O)c2ccco2)CC1 (configuration not stated),-1.6,?,-6.3%,-6.2%[46.1 µM],21.5,20.2%[38.3 µM]
Cc1c(C(=O)c2ccc(Cl)cc2Cl)cnc2cc3c(cc12)OCO3,3.0,-0.5%,?,-29.2%[46.1 µM],-2.7,22.7%
Nc1nc(-c2ccc(-n3nncc3-c3ccco3)cc2)cs1,.,.,.,22.0%,.,.
C/C(CC(=O)Nc1cc(Cl)ccc1Cl)=N\NC(N)=S,4.3,12.6µM*,-6.1%,2.8%[46.1 µM],44.9,-4.2%[38.3 µM]
CCOC(=O)Cn1cc(/C=C(/C#N)C(=O)NC(C)C)c2ccccc21,.,-13.6%,.,1.6%,.,3.7%
CCOC(=O)CNC(=O)c1cc(-c2ccc3c(c2)OCCO3)oc1C,4.5,?,-23.6%,-0.5%[46.1 µM],?,-0.6%[38.3 µM]
COc1ccccc1C(=O)Nc1ccccc1N1CCN(S(C)(=O)=O)CC1,3.3,?,?,?,-90.9*,25.8%[38.3 µM]
Cc1cc(S(=O)(=O)NC2CCCCC2)ccc1OCC(=O)NCc1ccccn1,-5.0,?,15.8µM*,-20.3%[46.1 µM],36.0,49.2%[38.3 µM]
CCOC(=O)c1ccc(-n2c(C)nc3c(cnn3-c3ccccc3Cl)c2=O)cc1,2.0,?,-2.7%,-27.6%[46.1 µM],-113.4*,5.5%[38.3 µM]
Cc1cccc(-n2nnnc2SC(C)C(=O)NCCC2=CCCCC2)c1 (configuration not stated),5.5,5.01µM*,-23.7%,?,-3.4,15.2%[38.3 µM]
Cc1cc2oc(=O)cc(Cn3ncc(Cl)c(Cl)c3=O)c2cc1Cl,.,0.0794µM*,.,?,.,15.9%
COc1ccc(C(=O)O/N=C(\N)c2ccccn2)c(OC)c1,.,.,.,2.2%,.,.
Cc1ccc(NCc2nnc(SCC#N)o2)c(C)c1,10.1,-14.6%,-15.6%,-6.2%[46.1 µM],-100.0*,6.0%
CS(=O)(=O)N1CCN(c2ccc([N+](=O)[O-])cc2F)CC1,.,3.16µM*,.,11.5%,.,0.0%
Cc1cccc(N/N=C/c2ccccc2O)c1,.,25.1µM*,?,16.4%,11.9,-0.3%

# High-throughput results: PubChem, National Center for Advancing Translational Sciences (NCATS)
